Screening results from PubChem.
This is one part of a sample in which hits are shown more often than they occur.
ST2 IL33 inh: IL1RL1 inhibition | inhibition, % for hits at 17 µM | 78,000 compounds, 2.3% hits | AID 1259354 | AlphaLISA ST2-Fc/biotin-IL-33 interaction, 1 h; in the data active = inhibition above about 30%
Target sequence (Q01638 whole entry, looked up): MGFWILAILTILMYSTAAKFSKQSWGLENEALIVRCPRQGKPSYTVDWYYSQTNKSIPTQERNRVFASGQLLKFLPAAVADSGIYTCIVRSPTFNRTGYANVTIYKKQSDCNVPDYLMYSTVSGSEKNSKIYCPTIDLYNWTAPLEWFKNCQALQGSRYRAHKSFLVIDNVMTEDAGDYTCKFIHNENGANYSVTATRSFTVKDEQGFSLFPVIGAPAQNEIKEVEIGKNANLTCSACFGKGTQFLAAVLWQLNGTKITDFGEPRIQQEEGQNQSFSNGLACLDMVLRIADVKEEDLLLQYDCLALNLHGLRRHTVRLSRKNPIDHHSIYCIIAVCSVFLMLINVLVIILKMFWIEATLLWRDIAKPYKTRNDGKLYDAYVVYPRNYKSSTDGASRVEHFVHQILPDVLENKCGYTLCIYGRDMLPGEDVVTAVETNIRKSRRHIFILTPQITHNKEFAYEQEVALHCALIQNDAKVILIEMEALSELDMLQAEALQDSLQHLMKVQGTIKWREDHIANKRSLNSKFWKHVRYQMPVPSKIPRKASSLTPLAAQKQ
Large screens that a line does not name were inactive.

Cc1c(N=Cc2cc([N+](=O)[O-])ccc2O)c(=O)n(-c2ccccc2)n1C	none
Cc1ccc(C23C[C@@H]4C[C@@H](CC(C(=O)O)(C4)C2)C3)cc1	none
Nc1ccc(C(=O)N2N=C(C(F)(F)F)CC2(O)c2ccc(F)cc2)cc1 (centres undefined)	none
CC(=O)C(C)C(O)C(C)c1ccc(C)cc1/C=C/CO (centres undefined)	none
Cc1c(N=Cc2cc([N+](=O)[O-])ccc2N2CCCCC2)c(=O)n(-c2ccccc2)n1C	ST2 IL33 inh 44.0%
CC(=O)n1cc(/C=C2/N=C(c3ccccc3)OC2=O)c2ccccc21	ST2 IL33 inh 61.0%
O=S(=O)(NCc1cccnc1)c1cccs1	none
COC(=O)c1cc2n(n1)CCCN(C(=O)C1COc3c(cccc3OC)C1)C2 (centres undefined)	none
Cc1ccc(S(=O)(=O)Cc2noc([C@@H]3C[C@@H](O)CN3Cc3ccc(S(C)(=O)=O)cc3)n2)cc1	none
O=C1CCC(CCC(=O)N2CCN(Cc3ccc4c(c3)OCO4)CC2)(Cc2ccc(Cl)cc2)N1 (centres undefined)	none
COc1ccccc1C(=O)NC(Nc1ccc(Cl)cc1)C(Cl)(Cl)Cl (centres undefined)	none
CCOC(=O)c1sc(-c2ccccc2)c(C#N)c1C	none
CC(C)NC(=O)CCS(=O)(=O)c1cccc2nonc12	none
CCOc1ccc(/C=C2\N=C(c3cccc(F)c3)OC2=O)cc1OC	none
O=C(NCc1ccncc1)C(=O)NCC1CCCO1 (centres undefined)	none
O=C(Nc1cc(C(=O)Nc2cccc(O)c2)cc(C(=O)Nc2cccc(O)c2)c1)c1ccccc1	none
CC(C)C/C=C(\CN1CC[C@H](CO)[C@@H](O)C1)c1ccccc1	none
CCN(CC)CCNC(=O)c1cc2cc3cc(OC)ccc3nc2s1	none
Cc1cc(NC(=O)CCS(=O)(=O)c2cccc3nsnc23)ccc1Br	none
Cc1c(C(=O)NCc2ccc(F)cc2)oc2ccc(S(=O)(=O)N3CCC(C)CC3)cc12	none
COc1ccccc1-c1cc(C(=O)Nc2ccc(C(C)=O)cc2)no1	none
COc1ccc(C2=N/C(=C\c3cccc(C(F)(F)F)c3)C(=O)O2)cc1OC	none
CCOc1ccc(NC(=O)NCCc2nc3cccnc3n2Cc2ccc(C)cc2)cc1	none
CCCOc1ccc(NC(=O)C(=O)NCCc2ccc(OC)c(OC)c2)cc1	none
COc1ccc(Cl)cc1NC(=O)c1cccs1	none
Cc1ccccc1-c1ncc(CN2CCCC2c2nonc2C)s1 (centres undefined)	none
Cc1ccc(-c2noc(CCC(=O)N(C)c3cc(C)ccc3C)n2)cc1	none
COc1cc(-c2nc3cnccn3c2NC2CCCC2)ccc1O	none
O=C(CN1CCCC1)N1c2ccccc2Sc2ccc(C(F)(F)F)cc21	none
Cc1ccc(NC(=O)COc2ccc([N+](=O)[O-])cc2)cc1C	none
O=C(c1cccc2cc[nH]c12)N1C[C@@H]2[C@H](C1)[C@H]1CC[C@@H]2O1	none
Cc1cc(Br)ccc1NC(=O)Cc1c(C(=O)O)[nH]c2ccc(Cl)cc12	none
Cc1ccc(C2CC(C(F)(F)F)n3ncc(C(=O)N4CCCCC4)c3N2)cc1 (centres undefined)	none
O=C(NCc1ccccc1Cl)c1cccn2c(=O)c3cc4ccccc4cc3nc12	none
O=C(O)CCCC(=O)Nc1ccc(C(=O)O)cc1	none
CN1C[C@@H](NC(=O)Nc2ccccc2)C[C@H]1c1nc(-c2ccc(F)cc2)no1	none
C=CCOc1ccc(C=Nc2ccc(C)cc2C)c(O)c1	ST2 IL33 inh 38.0%
O=C(NCCN1CCCC1)c1cc(=O)[nH]c2ccc(S(=O)(=O)N3CCCC3)cc12	none
CNc1ccccc1[N+](=O)[O-]	none
O=C(CN1C(=O)CSc2ccc(S(=O)(=O)N3CCCCC3)cc21)NCCN1CCCC1	none
CC(=O)Nc1ccc(CN2C[C@H](O)C[C@H]2c2nc(CS(=O)(=O)c3ccc(F)cc3)no2)cc1	ST2 IL33 inh 74%
CN(C(=O)Cc1ccccc1)c1ccccc1	ST2 IL33 inh 36%
CC(Oc1cc2oc(=O)cc(-c3ccccc3)c2cc1Cl)C(=O)O (centres undefined)	none
Cc1noc(C)c1-c1ccc(Cl)c(Cl)c1	ST2 IL33 inh 49%
Cc1cccc(C2=N/C(=C\c3ccc(C)o3)C(=O)O2)c1	ST2 IL33 inh 53%
CCn1cc(CN2CCCC(CNC(=O)C3(N)CCCC3)C2)cn1 (centres undefined)	none
O=C(O)c1ccccc1N=Cc1nc(-c2ccccc2F)oc1O	none
CCOc1ccc2sc(C=NCc3ccco3)c(O)c2c1	ST2 IL33 inh 31.0%
COc1ccc(Br)cc1/C=C1/SC(N2CCOCC2)=NC1=O	none
COc1ccc(CN2C[C@H](O)C[C@H]2c2nc(-c3ccc(OC(F)(F)F)cc3)no2)cc1	ST2 IL33 inh 31%
CC1=C(n2nnc3ccccc32)C(c2ccccc2)C(C#N)=C(N)O1 (centres undefined)	none
O=C(Nc1ccccc1-c1ccccc1)c1ccc(Br)o1	none
Cc1ccc(-c2ccnc(NC3CC(=O)N(CC(C)(C)C)C3)n2)c(C)n1 (centres undefined)	none
Cc1ccc2nc(-c3ccc(N)cc3O)oc2c1	ST2 IL33 inh 34.0%
Cc1ccc2oc(C(=O)NCCc3nc4ccccc4[nH]3)c(C)c2c1	none
CC(C)c1ccc(NC(=O)Nc2ccccc2)cc1	none
COc1ccc(CCNC(=O)c2ccc3c(c2)ncn3C2CCCC2)cc1OC	none
O=C(CCC1CCN(C(=O)[C@@H]2C[C@@H]3C=C[C@H]2C3)CC1)Nc1ccc(F)c(Cl)c1	none
Nc1c(S(=O)(=O)O)cc(Nc2ccc(Nc3nc(Cl)nc(Nc4ccc(S(=O)(=O)O)cc4)n3)c(S(=O)(=O)O)c2)c2c1C(=O)c1ccccc1C2=O	ST2 IL33 inh 81.0%
CC(C)CCNC(=O)C1CCN(c2ccc(-c3cccs3)nn2)CC1	none
Cc1ccc(C)c(N(C)S(=O)(=O)c2cccc3cccnc23)c1	none
Cc1ccc2nc(N3CCC(C(=O)NCCc4cccc(F)c4)CC3)nc(C)c2c1	none
O=C(c1cccc(N2CCCC2=O)c1)N1C[C@@H]2C3CCC(CC3)[C@@H]2C1	none
O=C1CC(NC2CCN(Cc3ccco3)CC2)CN1CCc1ccccc1 (centres undefined)	none
Cn1c(CCSCCc2nc3ccccc3n2C)nc2ccccc21	none
c1ccc2c3c(ccc2c1)OCN(c1ccc2c(c1)OCCO2)C3	none
N#Cc1c(-n2ncnc2-c2cccs2)sc2c1CCCCC2	ST2 IL33 inh 44.0%
Cc1ccc(C2(C)CC(C)(C)N(C(=O)CN3C(=O)CCC3=O)c3ccccc32)cc1 (centres undefined)	none
CC/C=C\CCO[C@@H]1O[C@H](CO)[C@@H](O)[C@H](O)[C@H]1O	ST2 IL33 inh 31.0%
CCOc1ccc(/C=C2/OC(=O)c3c2cc(C)[nH]c3=O)cc1OC	ST2 IL33 inh 51.0%
O=C(c1ccc2c(c1)OCO2)N1CCN=C1SCc1ccc(Br)cc1	none
O=C(c1ccc2nc3ccc(Cl)cc3c(=O)n2c1)N1CCN(c2ncccn2)CC1	none
COc1ccc(/C=C2/SC(=O)N(CC(=O)Nc3cc(C)on3)C2=O)cc1OC	ST2 IL33 inh 35.0%
O=C1NC(=O)/C(=C\c2cccc([N+](=O)[O-])c2)S1	none
Cc1ccc(CNC(=O)CN2C(=O)/C(=C/c3ccccc3F)Sc3ccccc32)cc1	none
